Cruzain Triton = inhibitors of Trypanosoma cruzi cruzain with detergent; P25779; purified cruzain, Z-FR-AMC fluorescence, 0.01% Triton; hit rate 0.43% among 200,000; Potency, µM, inactives show max response, negative = inhibition, usual class: inhibitors;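 note: plate controls were neutral wells for no effect and buffer without enzyme for full effect; nearly all actives have a fitted effect of over 40% in size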
Target sequence (P25779 123-467 limits assumed): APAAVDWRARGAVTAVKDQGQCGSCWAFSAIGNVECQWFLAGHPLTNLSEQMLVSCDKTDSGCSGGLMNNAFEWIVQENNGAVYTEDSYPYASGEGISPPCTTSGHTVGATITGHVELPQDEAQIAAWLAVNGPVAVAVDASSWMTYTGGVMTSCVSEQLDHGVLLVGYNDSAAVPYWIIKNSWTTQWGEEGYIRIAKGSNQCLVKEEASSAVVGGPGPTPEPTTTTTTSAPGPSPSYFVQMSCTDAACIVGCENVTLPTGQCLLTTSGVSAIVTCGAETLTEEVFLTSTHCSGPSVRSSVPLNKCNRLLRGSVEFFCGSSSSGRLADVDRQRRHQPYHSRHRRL
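Z-FR-AMC hydrolysis (2 uM substrate) by cruzain (1.5 nM) monitored kinetically at ex 360/em 450 nm after 15 min room-temperature compound exposure; 0.01% Triton X-100, pH 5.5, 5 mM DTT.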
Cruzain noTriton = cruzain (T. cruzi) inhibition without detergent. P25779. purified cruzain, Z-FR-AMC fluorescence, no detergent. Potency, µM, without a hit: max response, negative = inhibition, most hits filed as inhibitors. hit rate 2.3% among 200,000. AID 1476;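 note: plate controls were enzyme without inhibitor for no effect and buffer without enzyme for full effect; nearly all actives have a fitted effect of over 40% in size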
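Detergent-free condition (0.00005% Triton X-100) in acetate buffer pH 5.5 with DTT. 1.5 nM enzyme and compound were pre-mixed 15 min, then 2 uM Z-FR-AMC substrate added; reaction progress from fluorescence change between first and third reads (60 s).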
Numbers without * were called inactive; u = inconclusive. Compounds with a hit are over-represented: about 2.4% of the library has one in this group of screens. Calls come from the whole dose curve; as a rule, active = well fitted curve in the direction sought with a large enough effect; inconclusive = small, poorly fitted or top-dose-only effect, or another doubt; inactive = no such curve, though single readings can be large; an effect the other way counts as inactive or inconclusive. Potency is the fitted concentration of half-maximal effect.

SMILES | Cruzain Triton | Cruzain noTriton
CCCn1c(C)nc2c(N3CCOCC3)nc(C)nc21 | -5.5% | -0.9%
O=C(Nc1nnc(-c2ccc3c(c2)OCCO3)o1)c1ccc(Cc2ccccc2)cc1 | 0.4% | 12.6µM*
O=C(NC(Nc1ncc(S(=O)(=O)c2ccc([N+](=O)[O-])cc2)s1)(C(F)(F)F)C(F)(F)F)c1ccc(Cl)cc1 | -8.8% | 3.3%
COC(=O)c1ccc(CSc2nc3c([nH]c4ccccc43)c(=O)n2-c2cccc(OC)c2)o1 | -3.2% | 25.1µM*
O=C(Nc1nnc(SCc2ccc(Cl)cc2)s1)c1ccco1 | 5.7% | u
CCN(CC)S(=O)(=O)c1ccc(Cl)c(NC(=O)COc2ccc(OC)cc2[N+](=O)[O-])c1 | -1.5% | 12.6µM*
CNC(=O)c1c(NC(=O)c2cc(=O)c3cc(C)c(C)cc3o2)sc2c1CCCC2 | -0.8% | 7.1%
O=C(Nc1nc2c(s1)CCCC2)c1cc(-c2ccccc2)nc2ccccc12 | -6.1% | 20µM*
FC(F)(F)c1ccc(C2[C@H]3CN(Cc4ccc(-c5ccccc5)cc4)[C@H](c4ccccc4)C34CC2(c2cccnc2)C4)cc1 (stereo partly drawn) | 7.0% | -6.4%
Cc1cc(NC(=O)COC(=O)c2n[nH]c3ccccc23)no1 | 1.5% | 2.2%
COc1ccc(CNC(=O)Cn2c(=O)c3cccn3c3ccccc32)cc1 | -2.0% | 31.6µM*
CCC/C=C(\CCC)C(NC(=O)CCc1ccccc1)c1ccc(C(F)(F)F)cc1 (stereo not drawn) | -2.6% | -26.9%
COC(=O)c1cccc(C23CC4(C2)[C@H](CN(Cc2ccc(-c5ccccc5)cc2)[C@@H]4c2ccccc2)C3c2ccc(C(F)(F)F)cc2)c1 (stereo partly drawn) | -1.9% | 25.1µM*
Cc1ccc(-c2csc(NC(=O)C3CCN(S(=O)(=O)c4cccs4)CC3)n2)cc1 | -4.4% | u
COc1ccc(NC(=O)Cn2c(=O)n(-c3ccc(OC)cc3)c(=O)c3sc4ccccc4c32)cc1 | 4.4% | 1.2%
O=C1/C(=C/c2cccc(F)c2)CSc2sccc21 | -2.3% | -2.0%
CCn1c2ccccc2c2cc(NC(=O)c3cccc([N+](=O)[O-])c3)ccc21 | 4.3% | -4.5%
C/C(=N/NC(N)=S)c1ccccc1[N+](=O)[O-] | 15.8µM* | 12.6µM*
COc1cccc(CNC(=O)C2CCN(S(=O)(=O)c3c(C)noc3/C=C/c3cccs3)CC2)c1 | -3.5% | -15.3%
O=C(COc1ccc2oc(-c3ccccc3)cc(=O)c2c1)Nc1ccccc1 | -11.1% | 31.6µM*
CCCC(=O)Nc1ccc2nn(-c3ccc(CC)cc3)nc2c1 | -2.0% | 2.5%
Cc1cccc(C)c1OCc1nnc(NC(=O)CSc2ccc(Cl)cc2)s1 | 0.9% | 25.1µM*
CCOc1ccc(/C=N/NC(=S)Nc2c(C)cccc2C)cc1 | -6.6% | -1.0%
O=C(c1ccncc1)N1CCC2(CCCN(c3ccccc3)C2)CC1 | 2.3% | 11.2%
CC(=O)c1cccc(S(=O)(=O)N2CCN(c3ccccc3F)CC2)c1 | -5.5% | -5.9%
SMILES | Cruzain Triton | Cruzain noTriton
CCc1ccc(OCC(=O)NCCN(C)C)c(Br)c1 | -0.7% | -3.2%
CC(NC(=O)c1cccc(F)c1)C(c1cccs1)N1CCN(C)CC1 (stereo not drawn) | 2.3% | 7.8%
COc1ccc2cc3cc(C(=O)NCCc4ccc(OC)c(OC)c4)oc3nc2c1 | -16.3% | u
Cc1ccc2c(c1)N(C(=O)C1CCN(S(=O)(=O)c3c(C)noc3/C=C/c3ccccc3F)CC1)CCO2 | -4.9% | 12.6µM*
CCn1c2ccccc2c2cc(NC(=O)CSc3nnc(-c4cccc(C)c4)o3)ccc21 | 6.7% | 7.94µM*
COc1cc(/C=c2\sc3n(c2=O)CCCN=3)ccc1O | -4.0% | -1.8%
O=C(CNc1ccccc1)N/N=C/c1ccc([N+](=O)[O-])cc1 | -3.5% | -1.0%
Cc1cc(Cl)ccc1OCC(=O)N[C@@H](Cc1ccccc1)c1nc2ccccc2[nH]1 | -0.4% | -16.7%
CSc1ccc(/C=C(/NC(=O)c2ccc(C)cc2)C(=O)Nc2cccc(C)c2)cc1 | -5.8% | 6.31µM*
NC(=Nc1ccccc1)NC(=O)c1nc(Cl)c(N)nc1N | -12.2% | u
Cn1c(=N)c(S(=O)(=O)c2ccc(F)cc2)cc2c(=O)n3ccccc3nc21 | 31.6µM* | u
COc1ccc(-c2cc(=O)oc3cc(OCC(=O)c4cccc([N+](=O)[O-])c4)ccc23)cc1 | -8.4% | 25.1µM*
O=C(Cc1sc(-c2ccccc2Cl)nc1-c1ccccc1)Nc1ccccc1 | 7.5% | 12.6µM*
Cc1ccc(CNC(=O)c2sc3nc4n(c(=O)c3c2C)CCCC4)cc1 | -6.4% | -4.7%
Cc1c(Cl)cccc1NC(=O)CSc1ncc(S(=O)(=O)c2ccc(C(C)C)cc2)c(=O)[nH]1 | 28.2µM* | u
CSc1nc(N2CCN(CCO)CC2)c2sc3nc(-c4ccco4)c4c(c3c2n1)CCC4 | -16.1% | -1.2%
CC(C)=C[C@H]1[C@@H](C(=O)Oc2ccccc2C(C)C)C1(C)C | 3.2% | -4.6%
COC(=O)CSc1ncc2c(n1)-c1ccccc1N(Cc1ccccc1C)S2(=O)=O | 0.0% | 12.6µM*
Cc1cccc(NC(=O)Cn2cc(S(=O)(=O)c3ccc(F)cc3)c(=O)c3cc4c(cc32)OCO4)c1 | -3.2% | u
N=C(N)S/C=C\C(=O)O | -2.7% | 3.0%
COc1ccc(C2=C(C)C(=O)N(Cc3ccc(C(=O)NC(C)c4ccccc4)cc3)S2(=O)=O)cc1 (stereo not drawn) | -10.2% | 15.8µM*
Cc1cc(N=Cc2c(O)n(-c3ccc4c(c3)OCO4)c(=O)c3ccccc23)ccn1 | -9.3% | -23.9%
Cc1ccc2cccc(NC(=O)c3ccc(-c4ccc(Br)cc4)o3)c2n1 | 1.0% | -12.4%
CCCCn1c(CCCNC(=O)c2cccc(C)c2)nc2ccccc21 | 1.4% | -0.8%
COc1ccc(NC(=O)C2=C(C)Nc3c(C(=O)Nc4ccc(C)cc4)cnn3C2c2cc(OC)ccc2OC)cc1 (stereo not drawn) | -5.7% | -0.5%
SMILES | Cruzain Triton | Cruzain noTriton
COc1ccc(NC(=O)c2csc3c2CCCC3)cc1 | -3.4% | -6.1%
Cc1nc(-c2ccc(S(=O)(=O)NCc3ccc(OC(C)C)cc3)cc2)co1 | -4.8% | 1.3%
COc1ccc(CNC(=O)Cn2nnc(-c3ccc(NC(=O)C4CCCCC4)cc3)n2)cc1 | 3.0% | 10µM*
Cc1cccc(C)c1NC(=O)c1nc(S(C)(=O)=O)ncc1N(Cc1ccc(F)cc1)Cc1ccco1 | -4.7% | -5.7%
Clc1ccc(/C=C/c2nc3ccccc3[nH]2)c(Cl)c1 | -7.5% | u
CCNc1ncc2nc(C)c(=O)n(C[C@H]3CCCO3)c2n1 | 20µM* | u
Cc1ccc2c(c1)c(=O)c(C(=O)c1ccc3c(c1)OCO3)cn2Cc1ccc(Cl)cc1 | -1.2% | u
COc1cccc(/C=N/NC(=O)CN2CC(c3ccccc3)CC2=O)c1O (stereo not drawn) | -3.9% | -0.2%
O=C(N/N=C1/C(=O)c2cccc3cccc1c23)c1ccc(Cl)cc1 | 10µM* | -26.7%
CCc1cc2c(-c3ccccc3)cc(=O)oc2cc1OC(=O)c1cccs1 | 3.2% | -2.2%
COc1cccc([C@@H]2Oc3ccc(OC)cc3C(=O)[C@H]2OC(=O)NCc2ccco2)c1 | 1.3% | -1.7%
Cc1nn(Cc2c(F)c(F)c(F)c(F)c2F)c(C)c1NC(=O)c1cccc(COc2ccc(Cl)cc2)c1 | 2.8% | -12.6%

High-throughput results: PubChem BioAssay, National Center for Advancing Translational Sciences (NCATS)
